In the supplement of paper PMC9492666:
Counter-ions that a name gives are not always drawn.

Key:
[1] = test system: HCC1937; assay: relative cell viability, compound + RSL3, vs DMSO (fraction of DMSO control); higher = less growth inhibition; conditions: 72 h
[2] = test system: MDA-MB-231; assay: as above; conditions: 72 h
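Also: breast cancer cell viability read out with the CCK-8 kit after co-treatment of each compound with the ferroptosis inducer RSL3.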

SMILES | relative cell viability [1] | relative cell viability [2]
CC1(N)CCN(c2cnc(-c3cccc(Cl)c3Cl)c(N)n2)CC1 [SHP099 hydrochloride] + COC(=O)c1ccc([C@H]2c3[nH]c4ccccc4c3C[C@H](C(=O)OC)N2C(=O)CCl)cc1 [RSL3] | 0.397 | 0.628
CC(C)(Oc1ccc(C2CC2(Cl)Cl)cc1)C(=O)O (stereo not given) [Ciprofibrate] + COC(=O)c1ccc([C@H]2c3[nH]c4ccccc4c3C[C@H](C(=O)OC)N2C(=O)CCl)cc1 [RSL3] | 0.787 | 0.706
CCCc1c(OCCCOc2ccc(OCC(=O)O)cc2)ccc(C(C)=O)c1O + COC(=O)c1ccc([C@H]2c3[nH]c4ccccc4c3C[C@H](C(=O)OC)N2C(=O)CCl)cc1 [RSL3] | 0.556 | 0.757
O=C(NN1CCCCC1)c1nn(-c2ccc(Cl)cc2Cl)c(-c2ccc(C#Cc3ccc(C(F)(F)F)cc3)s2)c1CNS(=O)(=O)N1CCCC1 + COC(=O)c1ccc([C@H]2c3[nH]c4ccccc4c3C[C@H](C(=O)OC)N2C(=O)CCl)cc1 [RSL3] | 0.75 | 0.345
O=S(=O)(O)c1ccc2cc(N=Nc3cc(S(=O)(=O)O)c4cccnc4c3O)ccc2c1 + COC(=O)c1ccc([C@H]2c3[nH]c4ccccc4c3C[C@H](C(=O)OC)N2C(=O)CCl)cc1 [RSL3] | 0.511 | 0.744
O=C(O)CCCc1cc2cc(Cl)ccc2n1S(=O)(=O)c1ccc2ncsc2c1 [Lanifibranor] + COC(=O)c1ccc([C@H]2c3[nH]c4ccccc4c3C[C@H](C(=O)OC)N2C(=O)CCl)cc1 [RSL3] | 0.464 | 0.786
c1cc(-c2cnn3cc(-c4ccc(OCCN5CCCCC5)cc4)cnc23)ccn1 [Dorsomorphin dihydrochloride] + COC(=O)c1ccc([C@H]2c3[nH]c4ccccc4c3C[C@H](C(=O)OC)N2C(=O)CCl)cc1 [RSL3] | 0.111 | 0.286
C[C@]12C=CC(=O)N[C@@H]1CC[C@@H]1[C@@H]2CC[C@]2(C)[C@@H](C(=O)Nc3cc(C(F)(F)F)ccc3C(F)(F)F)CC[C@@H]12 [Dutasteride] + COC(=O)c1ccc([C@H]2c3[nH]c4ccccc4c3C[C@H](C(=O)OC)N2C(=O)CCl)cc1 [RSL3] | 0.53 | 0.427
COc1ccc(CN2CCC(c3ccc4nc(C(=O)N5CCN(Cc6ccc(C(F)(F)F)cc6)CC5)[nH]c4c3)CC2)cn1 + COC(=O)c1ccc([C@H]2c3[nH]c4ccccc4c3C[C@H](C(=O)OC)N2C(=O)CCl)cc1 [RSL3] | 0.351 | 0.562
C[C@@H](Nc1nc(N[C@H](C)C(F)(F)F)nc(-c2cccc(Cl)n2)n1)C(F)(F)F [Vorasidenib] + COC(=O)c1ccc([C@H]2c3[nH]c4ccccc4c3C[C@H](C(=O)OC)N2C(=O)CCl)cc1 [RSL3] | 0.409 | 0.595
C[C@H](CCCC(C)(C)O)[C@H]1CC[C@H]2[C@@H]3CC=C4C[C@@H](O)CC[C@]4(C)[C@H]3CC[C@]12C [25-Hydroxycholesterol] + COC(=O)c1ccc([C@H]2c3[nH]c4ccccc4c3C[C@H](C(=O)OC)N2C(=O)CCl)cc1 [RSL3] | 0.572 | 0.649
CC(C)[C@H](N=C(NS(=O)(=O)c1ccc(Cl)cc1)N1C[C@H](c2ccccc2)C(c2ccc(Cl)cc2)=N1)C(N)=O + COC(=O)c1ccc([C@H]2c3[nH]c4ccccc4c3C[C@H](C(=O)OC)N2C(=O)CCl)cc1 [RSL3] | 0.551 | 0.45
Fc1ccc(-c2c3cccc(C(F)(F)F)c3nn2Cc2ccc(F)cc2Cl)cc1 + COC(=O)c1ccc([C@H]2c3[nH]c4ccccc4c3C[C@H](C(=O)OC)N2C(=O)CCl)cc1 [RSL3] | 0.756 | 0.578
O=C(NC1CCN(CCCCC2(C(=O)NCC(F)(F)F)c3ccccc3-c3ccccc32)CC1)c1ccccc1-c1ccc(C(F)(F)F)cc1 [Lomitapide] + COC(=O)c1ccc([C@H]2c3[nH]c4ccccc4c3C[C@H](C(=O)OC)N2C(=O)CCl)cc1 [RSL3] | 0.173 | 0.391
Cc1cnc(C(=O)NCCc2ccc(S(=O)(=O)NC(=O)NC3CCCCC3)cc2)cn1 [Glipizide] + COC(=O)c1ccc([C@H]2c3[nH]c4ccccc4c3C[C@H](C(=O)OC)N2C(=O)CCl)cc1 [RSL3] | 0.597 | 0.484
COc1ccc2[nH]cc(CCNC(C)=O)c2c1 [Melatonine] + COC(=O)c1ccc([C@H]2c3[nH]c4ccccc4c3C[C@H](C(=O)OC)N2C(=O)CCl)cc1 [RSL3] | 0.613 | 0.465
CC1(C)CC[C@]2(C(=O)O[C@@H]3O[C@H](CO)[C@@H](O)[C@H](O)[C@H]3O)CC[C@]3(C)C(=CC[C@@H]4[C@@]5(C)CC[C@H](O[C@@H]6O[C@H](C(=O)O)[C@@H](O)[C@H](O)[C@H]6O[C@@H]6O[C@H](CO)[C@@H](O)[C@H](O)[C@H]6O)C(C)(C)[C@@H]5CC[C@]43C)[C@@H]2C1 [Ginsenoside Ro] + COC(=O)c1ccc([C@H]2c3[nH]c4ccccc4c3C[C@H](C(=O)OC)N2C(=O)CCl)cc1 [RSL3] | 0.375 | 0.478
COc1ccc([C@@H]2OC[C@H]3[C@@H]2CO[C@@H]3c2ccc(O[C@@H]3O[C@H](CO)[C@@H](O)[C@H](O)[C@H]3O)c(OC)c2)cc1OC [Forsythin] + COC(=O)c1ccc([C@H]2c3[nH]c4ccccc4c3C[C@H](C(=O)OC)N2C(=O)CCl)cc1 [RSL3] | 0.731 | 0.664

SMILES | relative cell viability [1] | relative cell viability [2]
CC(C)=CCC(O)C1=CC(=O)c2c(O)ccc(O)c2C1=O (single isomer, unassigned; (+)) [(+)-Shikonin] + COC(=O)c1ccc([C@H]2c3[nH]c4ccccc4c3C[C@H](C(=O)OC)N2C(=O)CCl)cc1 [RSL3] | 0.0766 | 0.132
CN(CCOc1ccc(CC2SC(=O)NC2=O)cc1)c1ccccn1 (stereo not given) [Rosiglitazone HCl] + COC(=O)c1ccc([C@H]2c3[nH]c4ccccc4c3C[C@H](C(=O)OC)N2C(=O)CCl)cc1 [RSL3] | 0.486 | 0.714
CCOC(=O)C(C)(C)Oc1ccc(Cl)cc1 [Clofibrate] + COC(=O)c1ccc([C@H]2c3[nH]c4ccccc4c3C[C@H](C(=O)OC)N2C(=O)CCl)cc1 [RSL3] | 0.728 | 0.619
CC(=O)Oc1cc(C(F)(F)F)ccc1C(=O)O [Triflusal] + COC(=O)c1ccc([C@H]2c3[nH]c4ccccc4c3C[C@H](C(=O)OC)N2C(=O)CCl)cc1 [RSL3] | 0.717 | 0.492
COc1cc(F)c(C(C)C)cc1-c1ccc(C(F)(F)F)cc1CN1C(=O)O[C@H](c2cc(C(F)(F)F)cc(C(F)(F)F)c2)[C@@H]1C [Anacetrapib] + COC(=O)c1ccc([C@H]2c3[nH]c4ccccc4c3C[C@H](C(=O)OC)N2C(=O)CCl)cc1 [RSL3] | 0.622 | 0.497
O=C(O)Cc1cccc(OCCCN(Cc2cccc(C(F)(F)F)c2Cl)CC(c2ccccc2)c2ccccc2)c1 + COC(=O)c1ccc([C@H]2c3[nH]c4ccccc4c3C[C@H](C(=O)OC)N2C(=O)CCl)cc1 [RSL3] | 0.418 | 0.686
O=C(O)C(=O)Nc1sc2c(c1C(=O)O)CCNC2 + COC(=O)c1ccc([C@H]2c3[nH]c4ccccc4c3C[C@H](C(=O)OC)N2C(=O)CCl)cc1 [RSL3] | 0.541 | 0.648
CC(C)(Oc1ccc(Cl)cc1)C(=O)O [Clofibric acid] + COC(=O)c1ccc([C@H]2c3[nH]c4ccccc4c3C[C@H](C(=O)OC)N2C(=O)CCl)cc1 [RSL3] | 0.956 | 0.603
CN(C)CCOC(=O)COc1ccc(Cl)cc1 [Meclofenoxate hydrochloride] + COC(=O)c1ccc([C@H]2c3[nH]c4ccccc4c3C[C@H](C(=O)OC)N2C(=O)CCl)cc1 [RSL3] | 0.612 | 0.574
Cc1c(C(=O)NN2CCCCC2)nn(-c2ccc(Cl)cc2Cl)c1-c1ccc(Cl)cc1 [Rimonabant] + COC(=O)c1ccc([C@H]2c3[nH]c4ccccc4c3C[C@H](C(=O)OC)N2C(=O)CCl)cc1 [RSL3] | 0.649 | 0.216
Cc1c(C(=O)NN2CCOCC2)nn(-c2ccc(Cl)cc2Cl)c1-c1ccc(I)cc1 + COC(=O)c1ccc([C@H]2c3[nH]c4ccccc4c3C[C@H](C(=O)OC)N2C(=O)CCl)cc1 [RSL3] | 0.0566 | 0.297
CC(C)(C)c1ccc(-c2nc3ccccc3[nH]2)cc1 + COC(=O)c1ccc([C@H]2c3[nH]c4ccccc4c3C[C@H](C(=O)OC)N2C(=O)CCl)cc1 [RSL3] | 0.529 | 0.399
Cc1nc2ccc(C(=O)N3CCC4(CC3)CC(=O)c3c(cnn3C(C)C)C4)cc2[nH]1 + COC(=O)c1ccc([C@H]2c3[nH]c4ccccc4c3C[C@H](C(=O)OC)N2C(=O)CCl)cc1 [RSL3] | 0.402 | 0.591
CCC(=O)Nc1cccc(Oc2nc(Nc3ccc(N4CCN(C)CC4)cc3OC)ncc2Cl)c1 + COC(=O)c1ccc([C@H]2c3[nH]c4ccccc4c3C[C@H](C(=O)OC)N2C(=O)CCl)cc1 [RSL3] | 0.121 | 0.3
O=C(c1ccc(-c2nc3ccc(F)cc3o2)cc1)N1CCN(C(=O)C2(O)CC2)CC1 + COC(=O)c1ccc([C@H]2c3[nH]c4ccccc4c3C[C@H](C(=O)OC)N2C(=O)CCl)cc1 [RSL3] | 0.398 | 0.683
CC(=O)c1c(C)cc2cccc(O)c2c1O [Nepodin] + COC(=O)c1ccc([C@H]2c3[nH]c4ccccc4c3C[C@H](C(=O)OC)N2C(=O)CCl)cc1 [RSL3] | 0.404 | 0.56
CN1c2ccccc2C(=O)Nc2cnc(Nc3ccc(N4CCC(O)CC4)cc3)nc21 + COC(=O)c1ccc([C@H]2c3[nH]c4ccccc4c3C[C@H](C(=O)OC)N2C(=O)CCl)cc1 [RSL3] | 0.206 | 0.375
